We go through eleven substances from ChEMBL document CHEMBL1201862, “PubChem BioAssay data set” (2004).

The campaign covered roughly 58,000 sequences. About 4,000 (6.9%) were called active. Rule as the data show it: active = GI50 up to about 1.1 µM and inactive = higher. A selection follows. Measured potencies and affinities stand elsewhere.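 Values below derive from 48-hour exposures of cells grown in 96-well plates, with endpoints linearly interpolated between the two concentrations bracketing the appropriate inhibition level. GI50 = concentration required for 50% inhibition of growth.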

The assay relates to SF-295. The assay is described as follows: NCI tumour cell line growth inhibition, 48 h.
“mu-(1,7-nanodiamine-N,N')bis-(cis-aminedichloroplatimum (II)), CHEMBL2146215”: the GI50 came out at 14.3 µM.

For “[Bis(aminomethyl)tetramethylenesilane]dichloropaltinum(II), CHEMBL2146205”, the GI50 stood at 27.7 µM.

In turn, “[Bis(aminomethyl)pentamethylenesilane]tetrachloropaltinum(IV), CHEMBL2146204” showed a GI50 of 3.3 µM.

With “[Bis(aminomethyl)dimethylsilane]tetrachloroplatinum(IV), CHEMBL2146190”, the GI50 came to 4.39 µM.

On to “[Bis(aminomethyl)pentamethylenesilane]dichloropaltinum(II), CHEMBL2146202”, for which the GI50 was 2.65 µM.

Substance “cis-Bis[[(trimethylsilyl)methyl]amino]tetrachloroplatinum(IV), CHEMBL2146191” showed a GI50 of 13.7 µM.

“[Bis(aminomethyl)tetramethylenesilane]tetrachloropaltinum(IV), CHEMBL2146189” came in with a GI50 of 5.25 µM.

The substance “[Bis(aminomethyl)ethylmethylsilane]tetrachloroplatinum(IV), CHEMBL2146192” showed a GI50 of 3.17 µM.

In turn, “[Bis(aminomethyl)dimethylsilane]dichloroplatinum (II), CHEMBL2146201” showed a GI50 of 11.9 µM.

CISPLATIN, CHEMBL11359 had a GI50 of 0.912 µM.

As for “[Bis(aminomethyl)diethylsilane]tetrachloroplatinum(IV), CHEMBL2146203”, the GI50 stood at 3.37 µM.
